Bioassay records as filed in PubChem BioAssay.
pPAFAH inh: inhibitors of human plasma PAF acetylhydrolase (pPAFAH). Q13093. recombinant pPAFAH, FP-rhodamine probe fluorescence polarization. inhibition, % at 3.39 µM. 330,000 tested, 1.5% active;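 active = inhibition above the mean inhibition across the screen plus 3 SD, cut at about 25% in these data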;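 note: inhibitors block binding of the rhodamine activity-based probe so polarization drops; 0% = enzyme with DMSO and 100% = wells lacking pPAFAH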
Target sequence (Q13093 whole entry, looked up): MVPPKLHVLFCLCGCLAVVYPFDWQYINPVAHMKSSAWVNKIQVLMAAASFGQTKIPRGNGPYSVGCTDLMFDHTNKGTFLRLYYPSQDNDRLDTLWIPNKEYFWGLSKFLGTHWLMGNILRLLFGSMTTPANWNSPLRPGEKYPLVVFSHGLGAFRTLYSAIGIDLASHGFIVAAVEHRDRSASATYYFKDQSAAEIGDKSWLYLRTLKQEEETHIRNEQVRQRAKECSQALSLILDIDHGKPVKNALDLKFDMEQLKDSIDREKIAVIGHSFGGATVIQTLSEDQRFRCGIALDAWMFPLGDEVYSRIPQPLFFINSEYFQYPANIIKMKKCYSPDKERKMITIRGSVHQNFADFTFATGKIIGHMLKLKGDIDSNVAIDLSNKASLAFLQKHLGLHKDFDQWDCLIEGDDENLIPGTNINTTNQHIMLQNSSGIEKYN
PAFAH2 inh: inhibitors of human PAFAH2. recombinant PAFAH2, FP-rhodamine activity probe, fluorescence polarization. 340,000 tested, 0.99% active. inhibition, % at 3.39 µM. Q99487. AID 492956;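 active = inhibition above the mean over all tested compounds plus 3 SD, cut at about 30% in these data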;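 note: inhibitors block probe labeling of enzyme so polarization drops; 0% = enzyme with DMSO and 100% = wells lacking PAFAH2 protein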
PAFAH1B2 inh: PAFAH1B2 (human) inhibition. recombinant PAFAH1B2, FP-rhodamine activity probe, fluorescence polarization. 340,000 tested, 1.2% active. P68402. AID 492953. inhibition, % at 3.39 µM;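 active = inhibition above the mean of all tested compounds plus 3 SD, cut at about 24% in these data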;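 note: 0% = enzyme with DMSO and 100% = wells lacking PAFAH1B2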
PP5 primary: blocks human protein phosphatase 5 activity. 320,000 tested, 0.18% active. purified PP5c, OMFP substrate fluorescence. AID 1987. P53041. inhibition, % at 6.7 µM;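 active = inhibition above the campaign's mean inhibition across all tested compounds plus 3 SD, cut at about 9.5% in these data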;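 note: 0% = DMSO only and 100% = 100 µM cantharidin control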
PAFAH1B3 FP inh: inhibitors of human PAFAH1B3 | Q15102 | recombinant PAFAH1B3, FP-rhodamine probe, fluorescence polarization | inhibition, % at 3.39 µM | 340,000 tested, 0.28% active | AID 492972;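 active = inhibition above the screen-wide average of all tested compounds plus 3 SD, cut at about 25% in these data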;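 note: 0% = enzyme with DMSO only and 100% = wells lacking PAFAH1B3 protein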
PP1 inh: counter-screen for PP5 inhibitors: inhibitors of human PP1-alpha | P62136 | purified PP1alpha, OMFP fluorescence | inhibition, % at 6.7 µM | 320,000 tested, 0.9% active | AID 2235;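 active = inhibition above the mean inhibition of all tested compounds plus 3 SD, computed separately for each screening campaign, cut at about 15% in these data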
Target sequence (P62136 whole entry, looked up): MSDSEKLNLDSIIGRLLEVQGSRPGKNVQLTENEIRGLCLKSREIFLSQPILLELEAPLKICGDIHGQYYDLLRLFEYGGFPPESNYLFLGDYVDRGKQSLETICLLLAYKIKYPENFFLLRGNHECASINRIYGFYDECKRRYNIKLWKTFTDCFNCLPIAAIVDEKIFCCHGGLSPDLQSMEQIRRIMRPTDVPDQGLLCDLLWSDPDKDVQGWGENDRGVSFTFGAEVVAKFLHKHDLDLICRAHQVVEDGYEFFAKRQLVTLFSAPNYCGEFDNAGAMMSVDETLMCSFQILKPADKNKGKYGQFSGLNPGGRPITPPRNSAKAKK
PP1 inh confirm: human PP1 phosphatase inhibition, confirmation | inhibition, % at 6.7 µM | purified PP1alpha, OMFP substrate fluorescence | 1,900 tested, 52% active | shares compounds with PP1 inh;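 active = mean PP1 inhibition above a set limit taken from the earlier primary screen, cut at about 15% in these data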
PP5 counter: inhibits human PP5 phosphatase in PP1 counter-screen | shares compounds with PP1 inh | inhibition, % at 6.7 µM | 1,900 tested, 4% active | purified PP5c, OMFP fluorescence;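 active = mean PP5 inhibition over triplicate wells above about 9.5% taken from the earlier PP1 screen, limit read from the data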
pPAFAH confirm: pPAFAH (human) inhibition, confirmed; AID 463230; shares compounds with pPAFAH inh; recombinant pPAFAH, FP-Rh probe fluorescence polarization; inhibition, % at 3.39 µM; 2,300 tested, 72% active;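 active = mean inhibition of the triplicate above the hit cutoff set for the earlier primary screen, cut at about 25% in these data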;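 note: 0% = enzyme with DMSO and 100% = wells lacking pPAFAH enzyme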
An asterisk follows results filed as active; . = not tested or not shown. The list is not random: actives were taken first. Their share in the collection is about 3.4%.

SMILES | pPAFAH inh | PAFAH2 inh | PAFAH1B2 inh | PP5 primary | PAFAH1B3 FP inh | PP1 inh | PP1 inh confirm | PP5 counter | others
O=C(C1CCN(Cc2cn[nH]c2-c2ccc(F)cc2F)CC1)N1CCOCC1 | 2.2 | -5.8 | 0.6 | 0.3 | 11.5 | 42.7* | -2.6 | -1.2
Cc1cc2oc3ccc(NCCCn4ccnc4)cc3c(=O)c2cc1C | 20.5 | 13.6 | 5.5 | 2.0 | 11.7 | 24.8* | 5.3 | -1.8
CN(CC(=O)Nc1cccc(F)c1)C(=O)c1ccc(C(=O)c2ccccc2)cc1 | . | 0.8 | 1.8 | . | 9.3 | . | . | .
COc1ccc(OC)c(Nc2nc(NCc3ccco3)nc(N)c2[N+](=O)[O-])c1 | 3.9 | . | . | -0.1 | . | 7.3 | . | .
C[C@@H]1CN(Cc2nc(-c3cnccn3)no2)C[C@H](C)O1 | 4.8 | -5.0 | 0.1 | 0.6 | 7.5 | -2.0 | . | .
O=C(Cc1ccc(Cl)cc1)Nc1ncc([N+](=O)[O-])s1 | . | 9.5 | 15.9 | . | 2.6 | . | . | .
Nc1c(C(=O)Nc2nc3ccccc3s2)sc2nc(-c3cccs3)ccc12 | 50.1* | 18.3 | 9.1 | 1.1 | 6.3 | 30.9* | 31.6* | -0.9 | pPAFAH confirm=43.3*
O=c1c2ccccc2ncn1CCCSc1ccccc1 | 4.0 | -10.1 | 13.1 | 2.2 | 0.1 | 0.9 | . | .
COc1ccc(-c2nnc(NC(=O)c3ccc(S(=O)(=O)N4CCCc5ccccc54)cc3)o2)cc1 | 24.5 | 6.1 | -2.5 | 0.4 | 4.5 | 29.4* | 39.5* | 3.9
O=C1CCc2cc(S(=O)(=O)N3CCCCC3)cc3c2N1CCC3 | 3.2 | 1.8 | 2.6 | 2.7 | 5.8 | -4.8 | . | .
Cc1nc(SCC(=O)N(C)C2(C#N)CCCCC2)c2ccccc2n1 | 3.9 | -2.1 | -2.4 | -1.2 | 2.7 | -0.9 | . | .
Cc1onc(-c2ccccc2)c1C(=O)c1c[nH]c(C(=O)NCCCN2CCOCC2)c1 | 0.0 | -3.4 | 4.8 | -2.0 | 1.3 | 5.0 | . | .
O=c1c(C(c2ccccc2)c2c(O)sc3ccccc3c2=O)c(O)sc2ccccc12 | 3.9 | 4.5 | 1.1 | 2.6 | 6.3 | 25.1* | 31.2* | 1.4
CCOc1ccc2nc(SCCNS(=O)(=O)c3ccccc3)sc2c1 | 2.5 | -20.7 | 1.2 | -5.8 | -0.1 | 0.9 | . | .
COc1ccc(C[C@H]2CN3C(=NC[C@@H]3Cc3ccccc3)N2CCNC(=O)c2ccc(C)c(Br)c2)cc1 | -1.2 | -0.6 | 4.5 | -0.6 | 0.9 | 21.5* | -7.3 | -2.4
Oc1c(C(Nc2nc3ccccc3s2)c2ccco2)ccc2cccnc12 (stereo not drawn) | 18.8 | 5.2 | 3.4 | 3.3 | 10.9 | 29.2* | 19.1* | -5.3
CCCCCOc1ccc(C2C(C(=O)c3ccc(C)o3)=C(O)C(=O)N2c2cc(C)on2)cc1 (stereo not drawn) | 17.1 | 9.2 | 4.3 | 0.9 | 8.4 | 24.3* | 31.9* | -0.2
CC(C)CNC(=O)C1CCN(S(=O)(=O)c2ccc(-n3cnnn3)cc2)CC1 | -0.2 | 5.5 | -3.2 | -0.3 | 5.5 | -4.1 | . | .
COc1ccc2nc3cc(Cl)ccc3c(Nc3cc(C(C)C)c(O)cc3C)c2c1 | -5.6 | 1.4 | 7.2 | 3.9 | 20.5 | 28.6* | 7.6 | -1.4
NC(=O)COC(=O)C1c2ccccc2Oc2ccccc21 | -4.8 | 1.1 | 10.3 | -7.6 | 4.3 | 4.3 | . | .
COc1ccc(C[C@H]2CN3C(=NC[C@@H]3C(C)C)N2C[C@H](C)NC(=O)c2ccc(C)c(Br)c2)cc1 | -1.8 | 3.7 | 0.7 | -4.6 | 13.0 | 3.2 | . | .
NC(=O)CC(NC(=O)Cc1cccc2ccccc12)c1ccc(NC2CCCCC2)c([N+](=O)[O-])c1 (stereo not drawn) | 4.8 | -1.1 | 0.3 | 0.0 | -2.6 | 19.7* | 24.1* | -7.3
COc1ccc(CCNc2ccc(C(CC(N)=O)NC(=O)c3ccc(Br)cc3)cc2[N+](=O)[O-])cc1 (stereo not drawn) | 4.8 | -8.6 | 8.2 | 0.3 | -0.5 | 17.6* | 24.6* | -2.2
COc1ccc(C(=O)/C=C/Nc2cccc(C)n2)cc1OC | 2.4 | 1.3 | -0.8 | 0.4 | 1.6 | 34.5* | 0.5 | -3.3
CCOc1ccc(CNC(=O)CCn2c(=O)oc3ccccc32)cc1 | 4.9 | -3.0 | 8.7 | 3.0 | -0.2 | 23.3* | -4.4 | -4.5
SMILES | pPAFAH inh | PAFAH2 inh | PAFAH1B2 inh | PP5 primary | PAFAH1B3 FP inh | PP1 inh | PP1 inh confirm | PP5 counter | others
Cc1c(NC(=O)C(C)OC(=O)Cc2ccc(F)cc2)c(=O)n(-c2ccccc2)n1C (stereo not drawn) | 5.4 | 2.6 | 3.3 | -1.6 | 6.7 | -3.5 | . | .
Cc1ccccc1NCN1C(=O)C2C3C=CC(C3)C2C1=O (stereo not drawn) | 4.1 | 2.8 | 0.9 | 5.2 | 5.8 | -0.4 | . | .
COC(=O)Nc1nc(-c2ccccc2)c(C(=O)c2ccc(Cl)cc2)s1 | 2.1 | 9.5 | 9.1 | -1.0 | 4.8 | -3.0 | . | .
O=C(N/N=C/c1c(O)n(Cc2ccccc2)c(=O)c2ccccc12)c1cccnc1 | 18.8 | 16.3 | 4.5 | 0.7 | 20.1 | 6.1 | . | .
O=C(N/N=C/c1cc([N+](=O)[O-])ccc1O)NC12CC3CC(CC(C3)C1)C2 | 18.9 | 22.8 | 87.9* | 5.1 | 10.4 | 19.7* | 17.1* | 0.2
COc1ccc(CNC(=O)c2ccc(N3CCC4(CC3)CC(c3ccc(Cl)cc3)=NO4)c([N+](=O)[O-])c2)cc1 | -2.9 | -0.2 | 2.9 | 3.5 | 7.4 | 12.2 | . | .
O=C(Nc1ccc(N2CCCC2)cc1)c1cc(Br)ccc1Cl | 47.0* | 1.8 | 3.5 | 1.1 | 5.7 | 33.1* | 0.1 | -1.5 | pPAFAH confirm=5.3
O=C(Nc1ccc(S(=O)(=O)N2CCCCCC2)cc1)c1[nH]ncc1[N+](=O)[O-] | 15.5 | 3.8 | 6.9 | -0.1 | 3.6 | 57.8* | 16.2* | -4.2
COc1cccc(NC(=O)CN(C)C(=O)CNC(=O)c2ccc(C)s2)c1 | . | 4.4 | -0.5 | . | 4.4 | . | . | .
CCOC(=O)N1CCN(S(=O)(=O)c2ccc(C(=O)Nc3nnc(CSC)o3)cc2)CC1 | -1.2 | -10.8 | 2.0 | -4.5 | -1.2 | 18.2* | 5.6 | 0.8
COc1ccc(CCNc2nc(-c3ccccn3)cs2)cc1OC | 7.2 | -2.2 | 1.6 | 3.2 | 6.0 | 46.8* | 41.2* | -5.0
CCn1nc(C)c(NC(=O)CCCSc2nc(-c3ccco3)cc(C(F)(F)F)n2)c1C | 14.3 | -0.5 | -2.4 | 1.1 | 4.2 | -0.7 | . | .
